Laboratory results from PubChem BioAssay AID720513 (Broad Institute, 2013).
Hit rate of the full screen: of about 2,100 compounds, about 480 (23%) were called active. Not shown: some 5% with an inconclusive outcome.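 How the source made its calls: active means fitted curve reaches 40% activation at or below the top valid concentration, in every replicate test; inconclusive means replicate tests disagree on the call; inactive means the rest, including activity in the opposite direction.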 These entries were drawn from the full list. Potency and affinity values are given separately.

Assay: activators raising PGC1a acetylation in cells, dose response, cell-based, cherry-picked samples, set 6 (AID 720513);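 further: cells made to overexpress flag tagged PGC1a plus GCN5 acetyltransferase by viral infection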
Details: U2OS PGC1a acetylation AlphaLISA, overnight, 0 = neutral, -100 = inhibitor control; series mostly up to 19.5 µM

outcome, inactive:
Cc1ccccc1NC(=O)Nc1ccccc1Br
Cc1ccc(C)c(NC(=O)c2nnn(Cc3ccccc3)c2N)c1
Cc1cc(C)n(-c2ccc(Cl)c(C(=O)OCC(N)=O)n2)n1
CC(C)(C)c1ccc(CCC2OCC(C[N+]3(C)CCOCC3)O2)cc1 (centres undefined)
Clc1ccccc1CN1CCSCC1
COc1ccc(-c2cc(N)n(S(=O)(=O)c3c(F)c(F)c(F)c(F)c3F)n2)cc1OC
O=C(CCSc1nnc(-c2ccc(O)cc2)o1)N1CCOCC1
O=S(=O)(c1ccccc1)c1ncc(C(F)(F)F)cc1Cl
NNS(=O)(=O)c1ccc(Cc2ncc(C(F)(F)F)cc2Cl)s1
CC(=O)N(c1cccc(C)c1)S(=O)(=O)c1ccc(Cl)cc1
CC(C)NC(=O)N(C)C[C@H]1OCc2cnnn2CCCC(=O)N([C@@H](C)CO)C[C@H]1C
Oc1ccc(/C=N/Nc2nc(-c3ccc(Cl)cc3)cc(C(F)(F)F)n2)cc1
CCOc1ccc(N(C(=O)Nc2ccccc2)C2=NCCC2)cc1
CCOc1ccc(NS(=O)(=O)c2ccc3c(c2)oc(=O)n3C)cc1
Cn1cccc1C(=O)OCC(=O)Nc1ccc2c(c1)CCC2
COc1ccc(Cl)cc1NC(=O)CN1CCC(n2nnc3cc(C)ccc32)CC1
O=C(CCC1CCCCC1)NCc1cccs1
O=C(OCc1ccccc1)N1CCC2CC1c1cc(-c3ccc(F)cc3)ccc12 (centres undefined)
COc1cccc(OC)c1NC(=O)C1CCCN1C(=O)NCc1ccccc1 (centres undefined)
O=C(Cc1ccc(-n2cccc2)cc1)NCc1cccs1
O=C(NCC[C@@H]1CC[C@H](NS(=O)(=O)c2ccccc2)[C@@H](CO)O1)c1ccccc1F
CCOC(=O)C1CCCN(C(=O)CSc2ccc(Br)cc2)C1 (centres undefined)
CCCNC(=O)Nc1ccc2c(c1)C(=O)N(C)C[C@H](OC)[C@H](C)CN(CC1CCCC1)[C@@H](C)CO2
O=C(Cc1ccccn1)N[C@H]1CC[C@H](CCn2cc(-c3ccccc3)nn2)O[C@@H]1CO
CCNC(=O)C1(C)CCCN1Cc1ccccc1Cl (centres undefined)
N#CC(C#N)=c1ccc2c(c1)NC1(CCCCC1)N=2
O=C(c1ccco1)N(Cc1ccc([N+](=O)[O-])cc1)c1ccc(Br)cc1
C#CCN(C[C@@H]1[C@@H](OC(=O)NCC2CCCCC2)[C@@H](OC(=O)NCC2CCCCC2)Cn2c(=O)ccc(=O)n21)S(=O)(=O)c1ccc(C)cc1
COc1ccc(OCCCC(=O)OCC(=O)Nc2c(C)nn(-c3ccccc3)c2C)cc1
O=C(C[C@@H]1C=C[C@@H](NC(=O)Nc2ccc(C(F)(F)F)cc2)[C@H](CO)O1)NCc1ccccn1
C[C@@H]1CN([C@@H](C)CO)C(=O)CCCn2nncc2CO[C@@H]1CN(C)C(=O)NC1CCCCC1
Cc1cc(C)c(C(=O)/C=C/c2ccc(C(C)C)cc2)c(=O)[nH]1
C[C@H]1CN([C@@H](C)CO)S(=O)(=O)c2ccc(C3=CCCC3)cc2O[C@H]1CN(C)Cc1cncnc1
O=S(=O)(Nc1cc(Sc2ncn[nH]2)c(O)c2ccccc12)c1ccccc1
COc1ccc(NC(=O)N[C@@H]2CC[C@H](CCn3cc(-c4ccccc4F)nn3)O[C@@H]2CO)cc1
O=C(Cn1ncc(Cl)c(Cl)c1=O)c1ccc2c(c1)OCCO2
O=C(Cn1ncc(Cl)c(Cl)c1=O)N1CCN(S(=O)(=O)c2ccc3ccccc3c2)CC1
Cc1ccc(NC(=O)Cn2ncc(Cl)c(Cl)c2=O)cc1S(=O)(=O)N1CCCCC1
O=C(Cn1ncc(Cl)c(Cl)c1=O)c1ccc(Cl)cc1
C[C@H](CO)N1C[C@H](C)[C@@H](CN(C)Cc2cccnc2)Oc2cc(C#CC3CCCCC3)ccc2S1(=O)=O
Cc1noc(C)c1NC(=O)N(C)C[C@@H]1Oc2ccc(NS(=O)(=O)c3cn(C)cn3)cc2C(=O)N([C@@H](C)CO)C[C@@H]1C
CN=C1c2cc3cc(OC)ccc3n2CCN1Cc1ccccc1
Cc1cc(N2CCN(C)CC2)nc(=S)[nH]1
COc1cc(OC)cc(C(=O)N[C@H](C(=O)OCC(=O)NC(=O)NC(C)(C)C)C(C)C)c1
OC[C@H]1[C@@H](c2ccc(C#CC3CCCC3)cc2)[C@@H]2CN(CCC(F)(F)F)CCCCN12
N#C[C@@H]1[C@H](c2ccccc2C2=CCCCC2)[C@H](CO)N1C(=O)Cc1ccncc1
NC(=O)c1oc2ccccc2c1NC(=O)C1CC(=O)N(c2ccccc2)C1 (centres undefined)
CN(C)C(=O)C[C@H]1CC[C@@H](NC(=O)C2CCC2)[C@H](CO)O1
COCCOc1ccc(C(F)(F)F)cc1NC(=O)CN1C(=O)NC2(CCCc3ccccc32)C1=O (centres undefined)
CCOC(=O)c1[nH]c2ccc(OC)cc2c1NC(=O)c1ccc2c(c1)OCO2
CCOC(=O)c1[nH]c(C)c(C(=O)Nc2cc(Cl)ccc2C)c1C
O=c1c2c(nc3c(-c4ccc(Cl)cc4)c[nH]n13)CCCC2
CC(C)(O)c1cc(=O)sc2nc3ccccc3n12
O=C(NC1CCCC1)C(c1ccccc1)N(Cc1ccc(F)cc1)C(=O)c1csnn1 (centres undefined)
O=C(NC1CCCC1)C(c1ccncc1)N(Cc1ccccc1F)C(=O)c1csnn1 (centres undefined)
C[C@@H]1CN([C@H](C)CO)C(=O)c2cccc(NC(=O)Nc3cccc4ccccc34)c2O[C@H]1CN(C)S(C)(=O)=O
C[C@@H]1CN([C@@H](C)CO)C(=O)CCCn2cc(nn2)CO[C@H]1CN(C)C(=O)Cc1ccccc1
CC(=O)N(C)C[C@H]1Oc2ncc(C#CCc3ccccc3)cc2C(=O)N([C@@H](C)CO)C[C@H]1C
CCn1c(=N)n(CC(=O)c2ccc(OC)c(OC)c2)c2ccccc21
CC(=O)Oc1ccc(-c2csnn2)cc1
CCCNC(=O)CN(C)C(=O)c1n[nH]c2ccccc12
O=c1[nH]c(=O)c2[nH]c(=S)[nH]c2[nH]1
CC(C)c1ccc(NC(=O)c2n[nH]c(=O)c3ccccc23)cc1
COc1ccc2nc3cc(Cl)ccc3c(Nc3cc(CN4CCCC4)c(O)c(CN4CCCC4)c3)c2n1
Cc1noc(C)c1NC(=O)Nc1ccc2c(c1)C(=O)N([C@H](C)CO)C[C@@H](C)[C@@H](CN(C)S(=O)(=O)c1ccc(F)cc1)OCCCC[C@@H](C)O2
CCCCC(=O)NCCc1cc2c(OC)ccc(OC)c2[nH]c1=O
COc1cc2[nH]c(=O)n(CCCC(=O)NCCc3ccccc3)c(=O)c2cc1OC
COc1cccc(NC(=O)CN(C)C(=O)CNC(=O)c2ccccc2F)c1
Cn1nnnc1SCC(=O)NCc1cccc(C(=O)O)c1
CCCN(C)C[C@H]1Oc2cc(C#C[C@@H](C)O)ccc2S(=O)(=O)N([C@@H](C)CO)C[C@H]1C
CCn1cc([N+](=O)[O-])c(C(=O)NCc2ccc3c(c2)OCO3)n1
Cc1ccc(CNC(=O)CCS(=O)(=O)c2cc3c(cc2Cl)NC(=O)CO3)cc1
COC(=O)c1ccccc1N(C)S(=O)(=O)c1cc2c(cc1C)OCC(=O)N2
COc1ccc(C2c3c(-c4ccccc4O)n[nH]c3C(=O)N2CCc2ccc(OC)c(OC)c2)cc1 (centres undefined)
C#CCN(C[C@@H]1[C@@H](OC(=O)NCc2ccccc2F)[C@@H](OC(=O)NCc2ccccc2F)Cn2c(=O)ccc(=O)n21)S(=O)(=O)c1ccc(C)cc1
COc1ccc2c(c1)c(CC(=O)OCC(N)=O)c(C)n2C(=O)c1ccc(Cl)cc1
COc1ccc([N+](=O)[O-])c(S(=O)(=O)c2ccc(Cl)cc2)n1
CN(C)C(=O)C[C@H]1C[C@@H]2c3cc(NC(=O)C4CCOCC4)ccc3O[C@@H]2[C@H](CO)O1
C[C@H](NC(=O)C[C@H]1C[C@@H]2c3cc(NC(=O)Nc4ccc(C(F)(F)F)cc4)ccc3O[C@@H]2[C@@H](CO)O1)c1ccccc1
N#Cc1cccc(C#N)c1NCC1CCCO1 (centres undefined)
COCC#Cc1cnc2c(c1)C(=O)N([C@H](C)CO)C[C@@H](C)[C@@H](CN(C)C(=O)c1cccnc1)O2
CC1=C(C(N)=O)C(c2ccccc2)n2nc(-c3ccncc3)nc2N1 (centres undefined)
CCN(CC)C(=O)c1sc(NC(=O)c2ccncc2)c(C(=O)OC)c1C
COc1ccc(OC)c(N(CC(=O)Nc2ccccc2)S(C)(=O)=O)c1
COc1ccc(NC(=O)CN(C)C(=O)c2cnc(Cl)c(Cl)c2)cc1
CC(=O)Nc1cccc(OCC(=O)Nc2ccccc2)c1
CC(=O)Nc1ccc(NS(=O)(=O)c2ccc(C)cc2)cc1[N+](=O)[O-]
Cc1nn(CC(=O)Nc2ccc(C(C)C)cc2)c(C)c1[N+](=O)[O-]
COc1ccc(OC)c(CN2CCN(C(=O)c3ccc(NS(=O)(=O)c4cccc([N+](=O)[O-])c4)cc3)CC2)c1
CC(C)Cc1nnc(NC(=O)c2cc3c(s2)CCC3)s1
C[C@@H]1CN([C@@H](C)CO)C(=O)c2cc(NC(=O)Nc3cccc4ccccc34)ccc2O[C@@H](C)CCCCO[C@H]1CN(C)C(=O)NC1CCCCC1
N#Cc1ccc(C(c2ccc(C#N)cc2)n2cncn2)cc1
N#Cc1c(C#N)c(O)c2ccccc2c1O
OC[C@@H]1CN(Cc2ccccc2)C[C@H](n2cnc3c(NCc4ccc(F)cc4)ncnc32)O1
